From PubChem BioAssay (EPA / NIEHS)
Inconclusive results are not listed. The source made the active and inactive calls. How the source made its calls, unless noted: active means hit-call score of the fitted dose curve at least 0.9, where 1 is the maximum; inconclusive means response in the unintended direction; inactive means score below 0.9.

Legend:
[1] = Tanguay_ZF_120hpf_SWIM_legacy: (Legacy) Oregon State University Tanguay Lab 120 Hour Post-fertilization zebrafish Assay for Swim Bladder Malformation (AID 2283654);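 further: swim bladder malformation in each larva scored yes or no under brightfield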
Method in brief: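 Scoring is binary for swim bladder defects at 120 hpf, by brightfield inspection of zebrafish larvae. Embryos were exposed singly from 6 hpf after pronase dechorionation, at 28C with 0.64% DMSO; mortality excluded scoring.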

[2] = Tanguay_ZF_120hpf_TRUN_legacy: (Legacy) Oregon State University Tanguay Lab 120 Hour Post-fertilization zebrafish Assay for Truncated Body (AID 2283655)
Method in brief: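 Truncated body is recorded as a binary endpoint at 120 hpf by brightfield imaging of wild-type 5D larvae. Exposure runs statically from 6 hpf at 28C with 0.64% DMSO; embryos dying earlier are not scored.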

[3] = Tanguay_ZF_120hpf_NC_legacy: (Legacy) Oregon State University Tanguay Lab 120 Hour Post-fertilization zebrafish Assay for Notochord and Tail Malformation (AID 2283656)
Method in brief: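 Binary scoring of notochord distortion by brightfield microscopy; embryos dying were not scored. Wild-type Tropical 5D embryos, chorion removed, exposed singly and statically from 6 to 120 hpf, 28C, sealed, 0.64% DMSO.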

[4] = Tanguay_ZF_120hpf_TR_legacy: (Legacy) Oregon State University Tanguay Lab 120 Hour Post-fertilization zebrafish Assay for Touch Response (AID 2283667)
Method in brief: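 Binary touch-response endpoint in larvae at 120 hpf after static waterborne exposure from embryo stage (28°C, 0.64% DMSO vehicle, 5 uM trimethyltin chloride as positive control); embryos dead at 24 or 120 hpf excluded; fitted as gain versus DMSO.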

[5] = CCTE_Padilla_ZF_144hpf_TERATOSCORE: (Legacy) CCTE's 144 Hour Post-fertilization zebrafish Assay Teratoscore, Padilla Lab (AID 2283679; active means hit-call score of the fitted dose curve at least 0.9, where 1 is the maximum; inactive means score below 0.9;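 on AC50: zebrafish embryos with chorions exposed by immersion from 6-8 hpf to 5 dpf with daily renewal; teratogenicity score from eye scoring of death hatching and malformations at 144 hpf; higher score means more developmental defects relative to DMSO baseline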)
Method in brief: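 Larvae scored by eye at 144 hpf for death, hatching and malformations after a day in clean Hanks'. Before that, daily-renewed exposure at 80 uM (0.4% DMSO, 26C) from roughly 6-8 hpf through 5 dpf, 4 embryos per chemical.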

[6] = test system: Thyroperoxidase (TPO), gene 54314; experiment: CCTE_Simmons_AUR_rTPO: CCTE's Amplex UltraRed Assay for Thyroperoxidase (TPO) Inhibition, Simmons Lab (AID 2283662);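 on AC50: potency for loss of signal meaning inhibition of peroxidase activity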
Method in brief: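 Rat thyroid microsomes (5 ug protein) with 25 uM Amplex UltraRed and 300 uM H2O2 in 200 mM phosphate buffer, 30 min at 37C in dark; fluorescence 544/590 nm. Eight concentrations, 5 nM–87.5 uM final, 0.5% DMSO, triplicate biological replicates.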

[7] = CCTE_Simmons_CellTiterGLO_HEK293T: Viability Assessment in CCTE's Assays for Thyroperoxidase (TPO) Inhibition, Simmons Lab (AID 2283665);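 on AC50: cells exposed to compound for 24 h before readout; actives reduce ATP signal below DMSO vehicle meaning cytotoxicity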
Method in brief: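 Luciferase-coupled ATP content after 24 h exposure gives viability; 8-point series from 5 nM to 87.5 uM final in 0.5% DMSO. Human HEK293T cells, 1% FBS medium, three biological replicates, dichlone positive control.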

[8] = read-out: solute carrier (SLC10A1), SLC10A1 (gene 6554); experiment: LTEA_HepaRG_SLC10A1: Life Technologies and Expression Analysis (LTEA) Assay for solute carrier (SLC10A1) using HepaRG (AID 2283657; active means hit-call score of the fitted dose curve at least 0.9, where 1 is the maximum; inactive means score below 0.9); details: mRNA level, 48 h; actives raise or lower the signal
Method in brief: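 SLC10A1 transcript measured by TaqMan qRT-PCR, housekeeping-normalised, after 48 h chemical treatment of human HepaRG cells. Eight concentrations (half-log, max 100 uM, 0.5% DMSO vehicle) in duplicate; fitted bidirectionally against DMSO baseline.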

[9] = read-out: matrix metalloproteinase-1 (MMP1), MMP1 (gene 4312); experiment: LTEA_HepaRG_MMP1: Life Technologies and Expression Analysis (LTEA) Assay for matrix metalloproteinase-1 (MMP1) using HepaRG (AID 2283658; active means hit-call score of the fitted dose curve at least 0.9, where 1 is the maximum; inactive means score below 0.9); details: mRNA level, 48 h; actives raise or lower the signal
Procedure: (§1) LTEA_HepaRG is a cell based, multiplexed-readout assay that uses HepaRG, a human liver cell line, with measurements taken at 48 hours after chemical dosing on a 96-well plate.LTEA_HepaRG_MMP1 is one of 102 assay component(s) measured in the LTEA HepaRG cell culture assay. It is a marker of Fibrosis.Data from the assay component LTEA_HepaRG_MMP1 was analyzed into 1 endpoint. This assay endpoint, LTEA_HepaRG_MMP1, was analyzed with bidirectional fitting relative to DMSO as the negative control and baseline of activity. Using a type of inducible reporter, measures of mRNA induction for gain or loss-of-signal activity can be used to understand regulation of transcription factor activity. To generalize the intended target to other relatable targets, this assay endpoint is annotated to the protease intended target family, where the subfamily is matrix metalloproteinase.
(§2) A total of 1060 chemcials from the ToxCast library were tested in eight-point concentration-response experiments. Cell culture and cytotoxicity assays were conducted at Thermo Fisher Scientific's Custom Services facility (Madison, WI). A single lot of human HepaRG cells (Thermo Fisher Scientific, Frederick, MD) was used for the cell culture experiments. 96-well format collagen type I coated plates of human HepaRG cells were prepared using established methods. Briefly, cryopreserved HepaRG cells were thawed, plated at a density of approximately 100,000 cells/well in HepaRG Thaw, Plate, and General Purpose media (HPRG770, Thermo Fisher Scientific), and incubated for 48 hours. […] Fluidigm's 96.96 Dynamic ArrayTM (Fluidigm, Amsterdam, the Netherlands) technology was used for gene expression analyses by quantitative reverse transcription polymerase chain reaction (qRT-PCR, performed by Quintiles/Expression Analysis, Durham, NC)89. […]

[10] = read-out: Cytochrome P450 (CYP24A1_1), CYP24A1 (gene 1591); experiment: LTEA_HepaRG_CYP24A1_1: Life Technologies and Expression Analysis (LTEA) Assay for Cytochrome P450 (CYP24A1_1) using HepaRG (AID 2283671; active means hit-call score of the fitted dose curve at least 0.9, where 1 is the maximum; inactive means score below 0.9); details: mRNA level, 48 h; actives raise or lower the signal
Procedure: as §1, with “plate.LTEA_HepaRG_CYP24A1_1” for “plate.LTEA_HepaRG_MMP1”, “NR mediated metabolism.Data” for “Fibrosis.Data”, “LTEA_HepaRG_CYP24A1_1” for “LTEA_HepaRG_MMP1”, “LTEA_HepaRG_CYP24A1_1,” for “LTEA_HepaRG_MMP1,”, “cyp” for “protease”, “xenobiotic metabolism.” for “matrix metalloproteinase.”
as §2

Measured: AC50

CCOC(N)=O
inactive: [1] | [2] | [3] | [4]

Cn1c(=O)c2[nH]cnc2n(C)c1=O
inactive: [1] | [2] | [3] | [4]

OC(CCl)CCl
inactive: [1] | [2] | [3] | [4]

O=C1CN(N=Cc2ccc([N+](=O)[O-])o2)C(=O)N1
inactive: [1] | [2] | [3] | [4] | [5]

CCn1nc(C)c2c1C(=O)NCC(c1ccc(O)cc1)=N2
active: [6] 11.9 µM
inactive: [1] | [2] | [3] | [7] | [4]

Nc1ccn([C@@H]2O[C@H](CO)[C@@H](O)[C@@H]2O)c(=O)n1
inactive: [1] | [2] | [3] | [4]

OCCOCCOCCO
inactive: [1] | [2] | [3] | [4]

Cc1ncc([C@@H](CCCCCCc2ccc3c(n2)NCCC3)CC(=O)O)cn1
inactive: [1] | [2] | [3] | [4]

CCCCCCCCCCCCCCCCOS(=O)(=O)O
active: [7] 26.7 µM | [5] 7.7 µM
inactive: [1] | [2] | [3] | [6] | [4]

CNC(C)=O
inactive: [1] | [2] | [3] | [4]

CCCC(CCC)C(=O)O
active: [5] 78.7 µM
not listed: [6] | [7]
inactive: all other assays above

c1ccc2ncccc2c1
inactive: [1] | [2] | [3] | [4]

CCCOc1ccc(S(=O)(=O)N2CCN(CC)CC2)cc1-c1nc2c(CC)n(Cc3ccccn3)nc2c(=O)[nH]1
inactive: [1] | [2] | [3] | [4]

COS(C)(=O)=O
active: [6] 49.7 µM
inactive: [1] | [2] | [3] | [7] | [4]

C[C@]12C=CC(=O)C=C1CC[C@H]1[C@@H]3C[C@@H](O)[C@](O)(C(=O)CO)[C@@]3(C)C[C@H](O)[C@@]12F
inactive: [1] | [2] | [3] | [4]

CC1(C)C(=O)N(Cl)C(=O)N1Cl
inactive: [1] | [2] | [3] | [4]

O=C(O)c1ccc2c(c1)nc(C(=O)NC1CCN(C3CC3)CC1)n2Cc1cc(-c2ccc(Cl)s2)on1
inactive: [1] | [2] | [3] | [4]

NC(N)=O
inactive: [1] | [2] | [3] | [4]

CCCCCOC(C)=O
inactive: [1] | [2] | [3] | [4]

CC(C)CCCCCCOC(=O)C1CCCCC1C(=O)OCCCCCCC(C)C (stereo unspecified)
inactive: [1] | [2] | [3] | [4]

OC[C@H]1O[C@@](CO)(O[C@H]2O[C@H](CO)[C@@H](O)[C@H](O)[C@H]2O)[C@@H](O)[C@@H]1O
inactive: [1] | [2] | [3] | [4]

Cc1ccc(S(=O)(=O)NC(=O)NN2CCCCCC2)cc1
active: [6] 8.68 µM
inactive: [1] | [2] | [3] | [7] | [4]

NNC(=O)c1ccncc1
inactive: [1] | [2] | [3] | [7] | [4]
active: [6] 1.92 µM

CCCCCCCCCCCCCCO
inactive: [1] | [2] | [3] | [4]

CC(=O)c1ccccc1
inactive: [1] | [2] | [3] | [4]

CCCCCCCCN(C)C
inactive: [1] | [2] | [3] | [4]

OCC(CO)(CO)CO
inactive: [1] | [2] | [3] | [4] | [5]

O=C(O)c1cccc(C(=O)O)c1
inactive: [1] | [2] | [3] | [4]

NC(=O)NN=Cc1ccc([N+](=O)[O-])o1
inactive: [1] | [2] | [3] | [4]

O=C(NO)C1(NS(=O)(=O)c2ccc(Oc3ccc(F)cc3)cc2)CCOCC1
inactive: [1] | [2] | [3] | [7] | [4]
active: [6] 18.1 µM

OCCNCCO
inactive: [1] | [2] | [3] | [4]

O=C(O)[C@H](O)[C@@H](O)C(=O)O
inactive: [1] | [2] | [3] | [4]

C=CN1CCCC1=O
inactive: [1] | [2]

CCc1ccc(O)c(C(C)(C)C)c1
inactive: [1] | [2] | [3] | [4]
active: [6] 13 µM | [7] 12.6 µM | [5] 25.1 µM

NC(=O)N1c2ccccc2C=Cc2ccccc21
inactive: [1] | [2] | [3] | [4]

c1ccc2cc3ccccc3cc2c1
active: [8] 10.4 µM
inactive: [9] | [10]

COc1cc2c(c(OC)c1OC)-c1ccc(OC)c(=O)cc1[C@@H](NC(C)=O)CC2
active: [8] 0.107 µM | [10] 0.067 µM
inactive: [9]
